Sampled rows, rich in hits. Any-hit rate of the full collection: about 9%.
ALDH1A1 block = blocks purified human ALDH1A1 activity; P00352; Purified ALDH1A1, NADH fluorescence, propionaldehyde substrate; Potency, µM (titrated, usually from 75.3 µM), without a hit: at the highest dose activity, negative = inhibition, actives largely listed as inhibitors; hit rate 7.3% among 220,000; AID 1030;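 also: potency is read from the fitted curve at half-maximal effect; plate controls were no enzyme wells and a reference inhibitor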
HPGD block = HPGD (human) dehydrogenase inhibition. P15428. purified HPGD, NADH fluorescence kinetic, PGE2 substrate. Potency, µM, for inactives: at the top dose activity change, negative = inhibition, actives largely listed as inhibitors. hit rate 4.3% among 150,000; also: potency is read from the fitted curve at half-maximal effect
Target sequence (P15428 whole entry, looked up): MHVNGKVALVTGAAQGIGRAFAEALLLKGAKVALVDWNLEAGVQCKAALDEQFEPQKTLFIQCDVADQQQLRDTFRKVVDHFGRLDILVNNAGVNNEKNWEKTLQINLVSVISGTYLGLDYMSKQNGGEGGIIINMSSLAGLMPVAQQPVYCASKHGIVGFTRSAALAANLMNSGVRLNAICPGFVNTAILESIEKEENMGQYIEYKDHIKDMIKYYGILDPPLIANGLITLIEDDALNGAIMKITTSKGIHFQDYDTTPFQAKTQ
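20 nM HPGD preincubated 15 min at room temperature with compound in 50 mM Tris-HCl pH 8, 0.01% Tween 20. Started with 1 mM NAD+ and 30 uM prostaglandin E2; NADH fluorescence (360/450 nm) read 5 times over 30-s intervals, last minus first.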
IMPase inh = membrane-permeable compound that blocks inositol monophosphatase; P97697; CHO-M1 cells, IP1 accumulation, HTRF TR-FRET ratio; inhibition (IP1 accumulation), % at 46.1 µM; 120,000 tested, under 10 active; AID 901; active = well fitted curve in the direction sought with a large enough effect in the signal ratio, not every such curve was filed as active; inconclusive = small, poorly fitted or top-dose-only effect, or a change in a side signal; inactive = no such curve, though single readings can be large or run the other way; the % refers to the signal ratio;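 also: cells stimulated with carbachol in lithium chloride buffer; plate controls were DMSO basal wells for no effect and reference inhibitor wells for full effect; higher means more IMPase inhibition seen as more IP1 and lower FRET ratio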
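Cellular IMPase inhibition is scored as a rise in cytosolic IP1, detected by competitive TR-FRET between d2-labelled IP1 and a europium anti-IP1 antibody. M1-expressing CHO cells were stimulated with carbachol for 30 min at 37C, with lithium (50 mM LiCl) present in the buffer.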
* marks the source's active call; other numbers are inactive results; ? = inconclusive; · = not tested or not shown; [ ] = dose if it differs, or a comment. Unless noted, calls follow the shape of the dose curve; as a rule, active = well fitted inhibition curve with a large enough effect (not every such curve was filed as active); inconclusive = small, poorly fitted or top-dose-only effect, or another doubt; inactive = no such curve, though single readings can be large or run the other way. Unless noted, % is scaled to controls: 0 for no effect and ±100 for the full control effect.

SMILES	ALDH1A1 block	HPGD block	IMPase inh
CCCC(=O)Nc1ccc(C(=O)n2ccc(C)n2)cc1	16%	·	·
O=S(=O)(Nc1ccc2nc(-c3ccc(Br)o3)[nH]c2c1)c1ccccc1	-16%	-30%	9
CCOC(=O)/C(=C\c1ccccc1)C(=O)c1cc(C(C)=O)c(Nc2ccccc2)s1	1%	-11%	11
O=C(O)CCC(=O)Nc1sc2c(c1C(=O)Nc1ccccc1)CCCCC2	?	·	-4
O=C(OCC1CC(c2ccccn2)=NO1)c1ccc(Br)cc1 (stereo unspecified)	-2%	-7%	-7
Cc1ccccc1C(=O)c1cccn1CC(=O)N1CCCCCC1	4µM*	·	?
CC(C)OC(=O)n1c(=S)oc2ccccc21	7.1µM*	?	1
O=C(c1cnn2c(C(F)(F)F)cc(-c3ccc4c(c3)OCO4)nc12)N1CCCCC1	2%	2.8µM*	2
CCCN1CCC(=NNc2ccc(C(=O)O)cc2)CC1	25µM*	·	·
O=c1[nH]c(-c2ccncc2)nc2ccccc12	7.9µM*	7.1µM*	0
Cc1cccc(N(CC(=O)NCc2ccccc2)S(C)(=O)=O)c1C	·	·	-2
CC(=O)N1CCN(C(=S)c2cccc([N+](=O)[O-])c2)CC1	-18%	-18%	·
COc1cccc(C(=O)NCCC2=CCCCC2)c1	?	14µM*	3
O=C(NNC(=S)Nc1ccc(Cl)cc1Cl)c1ccc(N2CCOCC2)c([N+](=O)[O-])c1	0.45µM*	?	7
O=C(COC(=O)C1CC(=O)N(Cc2ccccc2)C1)c1ccc(Br)cc1 (stereo unspecified)	1%	-10%	·
Cc1ccccc1NC(=O)c1c(NC(=O)c2ccncc2)sc2c1CCC(C(C)(C)C)C2 (stereo unspecified)	·	·	8
COCCNC(=O)CCCn1c(=O)c2cc(OC)c(OC)cc2n(CC(=O)c2cccc(OC)c2)c1=O	-11%	·	·
CCOc1ccc(NC(=S)Nc2ccc3nsnc3c2)cc1	3.5µM*	28µM*	·
CCOC(=O)CSc1nc(-c2ccc(C)cc2C)cc(-c2ccccc2)c1C#N	·	·	-9
Cc1cc(CNC(=O)[C@H](C)[C@H]2C[C@]2(C)[C@H](NC(=O)OCc2ccccc2)c2ccccc2)nn1C	4µM*	-9%	·
CCC(C)(C)NC(=O)c1ccc(S(=O)(=O)N(C)c2ccccc2OC)cc1	4%	-4%	?
COc1ccc(C(=O)NNc2ccccc2)cc1	28µM*	-18%	·
CCOC(=O)CSc1nc2sc3c(c2c(=O)n1-c1ccccc1)CC(C(C)C)OC3 (stereo unspecified)	·	·	-9
Cc1oc2ccc(O)c(CN3CCOCC3)c2c1C(C)O (stereo unspecified)	7.1µM*	-3%	13
Cc1cc2cc(CNC(=S)Nc3ccc(OC(F)F)cc3)ccc2[nH]1	-8%	-15%	·
SMILES	ALDH1A1 block	HPGD block	IMPase inh
CCc1[nH]c(C(=O)O)c(C)c1C(=O)OC	8%	·	·
O=C(c1ccc(Br)s1)N1CCN(Cc2ccc3c(c2)OCO3)CC1	-8%	-1%	3
CCOC(=O)CC(NC(=O)c1cc2cc(Cl)cc(Cl)c2oc1=O)c1cccc([N+](=O)[O-])c1 (stereo unspecified)	-3%	-13%	-3
CCOC(=O)CSc1nc(C)c(C(C)=O)cc1C#N	20%	22µM*	-7
CCN(Cc1ccccc1)S(=O)(=O)c1ccc2c(c1)NC(=O)CC(=O)N2	14µM*	·	·
Oc1sc(C=Nc2ccccc2)c2ccccc12	22µM*	-24%	1[1.84 µM]
N#CC1=C2SCN(c3ccccc3)CN2C(=O)CC1c1c(Cl)cccc1Cl (stereo unspecified)	3.2µM*	7.9µM*	4
CCOc1ccc(NCc2nnc(SCC(=O)Nc3nc(-c4ccccc4)cs3)n2-c2ccccc2)cc1	?	-6%	·
COC(=O)c1ccc(C(NC(=O)OCc2ccccc2)/C(F)=C/[C@@H](C)C(=O)NCCO)cc1 (stereo partly specified)	0%	-2%	·
CCOC(=O)C1=C(C)N=C2SC(C(=O)OC)=CC(=O)N2C1c1ccc(OC)cc1 (stereo unspecified)	4%	·	·
COc1cc(C(=O)NC(=S)Nc2ccccc2[N+](=O)[O-])cc(OC)c1OC	18µM*	·	·
CC(C)NC(=O)/C(=C/c1ccco1)c1ccccc1	-6%	-9%	2
COc1ccc(NC(=O)c2csc3c2CCCC3)cc1	2%	-6%	0
CCN1C(=O)C(O)(CC(=O)c2ccc3c(c2)OCCO3)c2ccccc21 (stereo unspecified)	?	-16%	1
O=C(O)c1ccc(NC(=O)c2cccc(N3C(=O)C4C5CCC(C5)C4C3=O)c2)cc1 (stereo unspecified)	-3%	-9%	·
COc1ccc(CCN2C(=O)CC(NC34CC5CC(CC(C5)C3)C4)C2=O)cc1OC (stereo unspecified)	10µM*	·	·
Cc1cccc(C(=O)N2CCN(c3ccccn3)CC2)c1	10%	?	2

Compound activity: PubChem BioAssay, National Center for Advancing Translational Sciences (NCATS)
